In experiment [1] the target is Retinoic acid receptor RXR-alpha (Homo sapiens) (UniProt P19793). Nature of the experiment: ATG_RXRa_TRANS: Attagene TRANS-FACTORIAL HepG2 Assay for human Retinoid X Receptor alpha (RXRa) (AID 2283012; active = hit-call score of the fitted dose curve at least 0.9, where 1 is the maximum). In short, it runs like this:
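TRANS format reporting activity of exogenous RXRa-Gal4 chimera in transiently transfected HepG2, 24 h exposure. Reporter transcripts quantified by RT-PCR with capillary electrophoresis, with gain of signal scored relative to DMSO.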

The target of experiment [2] is human Retinoid X Receptor beta (RXRb), RXRB (gene 6257) (UniProt P28702). The experiment is described as follows: ATG_RXRb_TRANS: Attagene TRANS-FACTORIAL HepG2 Assay for human Retinoid X Receptor beta (RXRb) (AID 2283013; active = hit-call score of the fitted dose curve at least 0.9, where 1 is the maximum). The method, boiled down:
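Readout is reporter transcript induction after 24 h dosing. It is measured by RT-PCR of total RNA followed by fluorescent capillary electrophoresis. HepG2 liver cells carry transfected multiple reporter units driven by an exogenous RXRb-Gal4 fusion; activity is relative to DMSO.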

Experiment [3] has as its target human Thyroid Receptor alpha (THRa1), THRA (gene 7067) (UniProt P10827). Nature of the experiment: ATG_THRa1_TRANS: Attagene TRANS-FACTORIAL HepG2 Assay for human Thyroid Receptor alpha (THRa1) (AID 2283014; active = hit-call score of the fitted dose curve at least 0.9, where 1 is the maximum). The method, boiled down:
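Transient HepG2 transfection, NR-Gal4 chimera driving GAL4-UAS reporters; 24 h compound exposure; total RNA, oligo(dT) RT, PCR, fluorescent primer extension, capillary electrophoresis. Upward direction vs DMSO control.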

Read-out in experiment [4]: E-selectin (Homo sapiens) (UniProt P16581)
Nature of the experiment: BSK_3C_Eselectin: BioMAP Diversity Plus: 3C Assay for Eselectin Biomarker Activity (AID 2283015).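 For outcome: cell surface E-selectin protein quantified by ELISA 24 h after dosing.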 To be noted: primary human endothelial cells (HUVEC); actives raise or lower the signal. In short, it runs like this: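 HUVEC, 3C stimulation; compound exposure 24 h; E-selectin by ELISA; gain- or loss-of-signal fitted bidirectionally vs DMSO baseline.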

Read-out in experiment [5]: Interleukin-1 alpha (IL1a), IL1A (gene 3552)
Nature of the experiment: BSK_BE3C_IL1a: BioMAP Diversity Plus: BE3C Assay for Interleukin-1 alpha (IL1a) Biomarker Activity (AID 2283016). The note with it: primary human bronchial epithelial cells; actives raise or lower the signal. The method, boiled down: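 IL-1a measured by ELISA after 24 h treatment of human primary bronchial epithelial cells, with gain or loss of signal fitted versus DMSO. Parallel cultures stained with SRB gauge overt cytotoxicity.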

Read-out in experiment [6]: Monocyte Chemoattractant Protein-1 (MCP1), CCL2 (gene 6347)
Nature of the experiment: BSK_3C_MCP1: BioMAP Diversity Plus: 3C Assay for Monocyte Chemoattractant Protein-1 (MCP1) Biomarker Activity (AID 2283017). The note with it: primary human endothelial cells (HUVEC); actives raise or lower the signal. The method, boiled down: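 HUVEC, 3C system; 24 h chemical exposure; MCP-1 by ELISA; bidirectional curve fit vs DMSO baseline.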

Read-out in experiment [7]: Monocyte Chemoattractant Protein-1 (MCP1), CCL2 (gene 6347)
Nature of the experiment: BSK_4H_MCP1: BioMAP Diversity Plus: 4H Assay for Monocyte Chemoattractant Protein-1 (MCP1) Biomarker Activity (AID 2283018). The note with it: primary human endothelial cells (HUVEC); actives raise or lower the signal. In short, it runs like this:
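ELISA of MCP-1 (CCL2) 24 h after chemical dosing of HUVEC in the BioMAP 4H system. Gain or loss versus DMSO fitted; parallel SRB staining (560 nm) tracked overt cytotoxicity.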

Read-out in experiment [8]: Human Leukocyte Antigen - DR isotype (HLADR), HLA-DRA (gene 3122)
Nature of the experiment: BSK_3C_HLADR: BioMAP Diversity Plus: 3C Assay for Human Leukocyte Antigen - DR isotype (HLADR) Biomarker Activity (AID 2283019).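 For outcome: ELISA of cell-surface HLA-DR on HUVEC 24 h after dosing.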 The note with it: primary human endothelial cells (HUVEC); actives raise or lower the signal. In short, it runs like this: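 HUVEC, 3C stimulation, 24 h post-dose; HLA-DR by ELISA; bidirectional curve fit vs DMSO baseline; gain or loss of signal scored.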

Read-out in experiment [9]: Interleukin-8 (IL8), CXCL8 (gene 3576)
Nature of the experiment: BSK_3C_IL8: BioMAP Diversity Plus: 3C Assay for Interleukin-8 (IL8) Biomarker Activity (AID 2283020). To be noted: primary human endothelial cells (HUVEC); actives raise or lower the signal. The method, boiled down: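 IL-8 was measured by ELISA in HUVEC cultures 24 h after chemical dosing, with gain or loss of signal fitted relative to DMSO. Parallel SRB total-protein staining tracked overt cytotoxicity.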

Read-out in experiment [10]: Monokine induced gamma interferon (MIG), CXCL9 (gene 4283)
The experiment is described as follows: BSK_3C_MIG: BioMAP Diversity Plus: 3C Assay for Monokine induced gamma interferon (MIG) Biomarker Activity (AID 2283021).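 For AC50: MIG protein level measured by immunoassay in the treated endothelial cultures.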 The note with it: primary human endothelial cells (HUVEC); actives raise or lower the signal. In short, it runs like this: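 ELISA measurement of MIG in human umbilical vein endothelial cells 24 h after treatment. Cytotoxicity tracked by SRB staining in parallel cultures; gain or loss of signal fitted relative to DMSO.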

Experiment [11] in a line: BSK_3C_SRB: Viability Assessment in the BioMAP Diversity Plus: 3C Assay (AID 2283023).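 Note: fitted both ways against DMSO so a hit may be signal rise or drop.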 The note with it: primary human endothelial cells (HUVEC). The method, boiled down:
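HUVEC, 24 h post-dose; 10% TCA fix, 0.1% SRB stain, A560 nm. Bidirectional curve fit vs DMSO negative control.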

A short description of experiment [12]: BSK_3C_Vis: BioMAP Diversity Plus: 3C Assay for Morphology Visualization (AID 2283025).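 Note: fitted both ways so gain or loss versus DMSO counts.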 To be noted: primary human endothelial cells (HUVEC). The method, boiled down: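 Light-microscopy visualization of HUVEC cultures at 24 h post-treatment, with DMSO as baseline for bidirectional fitting.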
Read-out in experiment [13]: Pselectin, SELP (gene 6403)
The experiment is described as follows: BSK_4H_Pselectin: BioMAP Diversity Plus: 4H Assay for Pselectin Biomarker Activity (AID 2283026). To be noted: primary human endothelial cells (HUVEC); actives raise or lower the signal. In short, it runs like this:
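ELISA of surface P-selectin on HUVEC, 24 h after dosing, with parallel SRB staining (0.1% after 10% TCA fixation, 560 nm) for overt cytotoxicity. Activity fitted in both directions relative to DMSO.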

A short description of experiment [14]: BSK_4H_SRB: Viability Assessment in the BioMAP Diversity Plus: 4H Assay (AID 2283027).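 For AC50: curves fitted both ways versus DMSO so AC50 may be loss or gain.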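 Note: cells exposed to compound for 24 h before staining.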 The note with it: primary human endothelial cells (HUVEC). In short, it runs like this: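 Cytotoxicity read-out in primary human endothelial cells: after 24 h compound exposure, cells were TCA-fixed (10%), stained with 0.1% SRB and absorbance taken at 560 nm. Values fitted in both directions relative to DMSO.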

Experiment [15] is described as follows: BSK_BE3C_SRB: Viability Assessment in the BioMAP Diversity Plus: BE3C Assay (AID 2283028). To be noted: primary human bronchial epithelial cells. The method, boiled down:
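Primary human bronchial epithelium; chemical dosing, 24 h; 10% TCA fix, 0.1% SRB stain, A560; bidirectional fit vs DMSO baseline.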

Read-out in experiment [16]: Urokinase-type plasminogen activator receptor (uPAR), PLAUR (gene 5329)
Nature of the experiment: BSK_4H_uPAR: BioMAP Diversity Plus: 4H Assay for Urokinase-type plasminogen activator receptor (uPAR) Biomarker Activity (AID 2283030). To be noted: primary human endothelial cells (HUVEC); actives raise or lower the signal. The method, boiled down:
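HUVEC, 24 h post-dose; uPAR by ELISA; bidirectional fit vs DMSO baseline.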

Read-out in experiment [17]: Vascular endothelial growth factor receptor 2 (Homo sapiens) (UniProt P35968)
The experiment is described as follows: BSK_4H_VEGFRII: BioMAP Diversity Plus: 4H Assay for Vascular endothelial growth factor receptor 2 (VEGFR2) Biomarker Activity (AID 2283031).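 For AC50: cell-surface VEGFR2 protein level quantified by ELISA.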 To be noted: primary human endothelial cells (HUVEC); actives raise or lower the signal. The method, boiled down: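 HUVEC (human primary), 4H system; 24 h post-dose; VEGFRII by ELISA; bidirectional curve fit vs DMSO baseline; gain or loss of signal scored.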

Experiment [18] deals with human Vitamin D Receptor (VDR), VDR (gene 7421) (UniProt P11473). Nature of the experiment: ATG_VDR_TRANS: Attagene TRANS-FACTORIAL HepG2 Assay for human Vitamin D Receptor (VDR) (AID 2283022; active = hit-call score of the fitted dose curve at least 0.9, where 1 is the maximum). The method, boiled down:
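RT-PCR/capillary electrophoresis read-out of reporter mRNA induction in transiently transfected HepG2; 24 h dosing; chimeric NR-Gal4 (TRANS format); gain-of-signal fit against DMSO baseline.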

Read-out in experiment [19]: Matrix Metallopeptidase 1 (MMP1), MMP1 (gene 4312)
Nature of the experiment: BSK_BE3C_MMP1: BioMAP Diversity Plus: BE3C Assay for Matrix Metallopeptidase 1 (MMP1) Biomarker Activity (AID 2283024). To be noted: primary human bronchial epithelial cells; actives raise or lower the signal. The method, boiled down: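 ELISA measurement of MMP-1 after 24 h compound exposure of primary human bronchial epithelial cells. Changes in either direction fitted relative to DMSO; parallel SRB staining checked overt cytotoxicity.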

Read-out in experiment [20]: Thrombomodulin, THBD (gene 7056)
Nature of the experiment: BSK_3C_Thrombomodulin: BioMAP Diversity Plus: 3C Assay for Thrombomodulin Biomarker Activity (AID 2283029). To be noted: primary human endothelial cells (HUVEC); actives raise or lower the signal. In short, it runs like this: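 ELISA measurement of thrombomodulin on HUVEC surface 24 h after chemical dosing; activity fitted in both directions relative to DMSO vehicle.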

Structures are written as SMILES. Records with an inconclusive call do not appear. Active and inactive are the calls of the source. Rule for the calls, unless noted: active = hit-call score of the fitted dose curve at least 0.9, where 1 is the maximum; inactive = score below 0.9.

Sequence of human Retinoid X Receptor beta (RXRb), RXRB (gene 6257) (P28702 whole entry, looked up, the tested form may be a part): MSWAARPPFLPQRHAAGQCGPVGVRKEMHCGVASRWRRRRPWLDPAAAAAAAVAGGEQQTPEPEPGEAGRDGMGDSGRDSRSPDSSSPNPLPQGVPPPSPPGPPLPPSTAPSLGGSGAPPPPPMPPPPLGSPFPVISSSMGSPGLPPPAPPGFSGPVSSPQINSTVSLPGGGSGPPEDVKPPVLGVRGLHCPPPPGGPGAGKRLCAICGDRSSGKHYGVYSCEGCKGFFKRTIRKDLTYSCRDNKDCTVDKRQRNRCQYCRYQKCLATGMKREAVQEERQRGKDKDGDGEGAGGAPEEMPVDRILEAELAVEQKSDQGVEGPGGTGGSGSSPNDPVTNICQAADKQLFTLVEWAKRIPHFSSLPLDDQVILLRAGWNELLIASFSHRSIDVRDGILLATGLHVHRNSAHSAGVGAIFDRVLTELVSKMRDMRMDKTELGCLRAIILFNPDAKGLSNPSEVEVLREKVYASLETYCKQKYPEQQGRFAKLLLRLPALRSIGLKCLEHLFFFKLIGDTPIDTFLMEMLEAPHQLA
Sequence of Retinoic acid receptor RXR-alpha (Homo sapiens) (P19793 whole entry, looked up, the tested form may be a part): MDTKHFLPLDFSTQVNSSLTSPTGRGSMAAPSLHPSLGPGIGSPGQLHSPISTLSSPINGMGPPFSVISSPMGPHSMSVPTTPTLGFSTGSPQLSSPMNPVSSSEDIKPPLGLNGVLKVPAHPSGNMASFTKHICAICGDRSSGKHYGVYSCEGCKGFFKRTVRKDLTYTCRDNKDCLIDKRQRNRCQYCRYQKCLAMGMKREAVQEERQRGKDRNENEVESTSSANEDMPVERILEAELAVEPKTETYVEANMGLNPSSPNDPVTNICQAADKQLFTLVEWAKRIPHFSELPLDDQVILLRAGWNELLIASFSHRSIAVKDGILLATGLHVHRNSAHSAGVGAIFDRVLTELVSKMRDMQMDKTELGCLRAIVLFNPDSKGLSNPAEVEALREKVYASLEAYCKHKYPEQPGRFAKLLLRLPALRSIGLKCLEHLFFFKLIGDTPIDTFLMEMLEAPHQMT
Sequence of E-selectin (Homo sapiens) (P16581 whole entry, looked up): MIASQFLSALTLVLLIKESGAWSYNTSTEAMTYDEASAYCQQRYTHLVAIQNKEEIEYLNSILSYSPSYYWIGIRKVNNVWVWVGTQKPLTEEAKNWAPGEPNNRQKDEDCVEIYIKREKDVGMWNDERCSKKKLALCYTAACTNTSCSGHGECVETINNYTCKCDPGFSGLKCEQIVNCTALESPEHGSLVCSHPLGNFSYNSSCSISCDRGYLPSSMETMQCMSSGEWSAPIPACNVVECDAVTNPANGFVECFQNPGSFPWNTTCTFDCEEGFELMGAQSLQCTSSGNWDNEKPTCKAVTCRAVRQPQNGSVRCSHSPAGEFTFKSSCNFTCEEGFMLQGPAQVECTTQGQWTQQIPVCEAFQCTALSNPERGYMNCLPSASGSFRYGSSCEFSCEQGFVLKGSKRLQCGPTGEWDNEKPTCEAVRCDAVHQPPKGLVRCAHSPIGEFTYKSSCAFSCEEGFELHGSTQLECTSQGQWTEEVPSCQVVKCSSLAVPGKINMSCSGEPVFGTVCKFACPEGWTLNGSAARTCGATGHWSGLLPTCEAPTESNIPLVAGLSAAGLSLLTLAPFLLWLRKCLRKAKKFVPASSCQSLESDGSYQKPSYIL
Sequence of human Thyroid Receptor alpha (THRa1), THRA (gene 7067) (P10827 whole entry, looked up, the tested form may be a part): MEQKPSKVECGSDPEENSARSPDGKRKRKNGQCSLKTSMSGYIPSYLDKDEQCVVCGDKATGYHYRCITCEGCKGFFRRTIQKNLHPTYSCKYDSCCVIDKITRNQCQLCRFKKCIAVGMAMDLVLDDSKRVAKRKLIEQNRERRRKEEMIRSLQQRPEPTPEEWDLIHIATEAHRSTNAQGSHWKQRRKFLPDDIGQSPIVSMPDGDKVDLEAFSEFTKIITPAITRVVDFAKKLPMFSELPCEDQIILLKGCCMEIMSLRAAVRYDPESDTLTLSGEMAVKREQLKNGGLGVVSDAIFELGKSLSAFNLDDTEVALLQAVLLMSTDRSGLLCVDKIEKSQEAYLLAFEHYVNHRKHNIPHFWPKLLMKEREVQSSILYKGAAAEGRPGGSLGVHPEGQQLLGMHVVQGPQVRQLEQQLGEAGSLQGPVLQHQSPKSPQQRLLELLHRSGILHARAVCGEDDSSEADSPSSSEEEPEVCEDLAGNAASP
Sequence of human Vitamin D Receptor (VDR), VDR (gene 7421) (P11473 whole entry, looked up, the tested form may be a part): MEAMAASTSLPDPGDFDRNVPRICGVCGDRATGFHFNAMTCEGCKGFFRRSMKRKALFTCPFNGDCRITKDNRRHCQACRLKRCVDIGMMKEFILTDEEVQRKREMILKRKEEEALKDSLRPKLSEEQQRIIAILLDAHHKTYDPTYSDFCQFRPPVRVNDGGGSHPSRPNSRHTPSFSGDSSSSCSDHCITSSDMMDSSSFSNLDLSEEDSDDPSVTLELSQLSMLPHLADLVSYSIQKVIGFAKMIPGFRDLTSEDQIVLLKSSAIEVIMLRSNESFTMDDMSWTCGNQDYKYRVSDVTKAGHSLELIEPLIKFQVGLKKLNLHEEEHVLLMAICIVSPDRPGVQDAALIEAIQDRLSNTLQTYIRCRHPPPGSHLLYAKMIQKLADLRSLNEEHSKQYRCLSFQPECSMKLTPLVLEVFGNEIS

`[As]#[In]`: the compound was classed as inactive in [1], in experiment [2], in [3], in experiment [4], in experiment [5] and in experiment [6]. The outcome in [7], in experiment [8], in [9], in experiment [10], in experiment [11] and in experiment [12] was inactive. Besides, the outcome in experiment [13], in experiment [14], in experiment [15], in experiment [16] and in experiment [17] was inactive.
Turning to `c1ccc(NNc2ccccc2)cc1`, the compound was called inactive in experiment [1], in [3], in experiment [4], in experiment [5], in experiment [6] and in experiment [7]. Besides, the outcome in experiment [8], in experiment [9], in experiment [10], in experiment [18], in experiment [11] and in experiment [19] was inactive. The outcome in [12], in experiment [13], in [14], in experiment [15], in experiment [20] and in [16] was inactive. The result in experiment [17] was inactive. In experiment [2], the AC50 is 100 µM (active).
`ClC1=C(Cl)[C@]2(Cl)[C@H]3[C@H]([C@@H]4C=C[C@H]3C4)[C@@]1(Cl)C2(Cl)Cl`: the compound was called inactive in experiment [1], in experiment [3], in experiment [5], in [18], in experiment [12] and in experiment [15]. Also, in [20], the outcome was inactive. The half-maximal activity concentration (AC50) was 10.4 µM (active) in experiment [2]; 30.9 µM (active) in experiment [4]; 32.2 µM (active) in experiment [6]; 24.2 µM (active) in experiment [7]; 24.9 µM (active) in [8]; 28.8 µM (active) in [9]. Moreover, the AC50 is 37.3 µM (active) in experiment [10]; 26 µM (active) in experiment [11]; 20 µM (active) in [19]; 24.1 µM (active) in experiment [13]; 33.3 µM (active) in experiment [14]; 29.4 µM (active) in experiment [17].
As to `CS(=O)(=O)NC(=O)c1cc(Oc2ccc(C(F)(F)F)cc2Cl)ccc1[N+](=O)[O-]`, the call in experiment [1], in experiment [2], in experiment [4], in experiment [5], in [6] and in [7] was inactive. For the same compound, the result in experiment [8], in experiment [9], in experiment [10], in experiment [18], in experiment [11] and in experiment [19] was inactive. Besides, the outcome in [12], in [13], in experiment [14], in experiment [15], in [20] and in [17] was inactive.
As for `Cc1ccc([N+](=O)[O-])cc1`, the compound was called inactive in experiment [1], in [2], in experiment [3], in [4], in experiment [5] and in [6]. Moreover, the result in experiment [7], in experiment [8], in experiment [9], in experiment [10], in experiment [18] and in experiment [11] was inactive. In addition, the result in experiment [12], in experiment [13], in [14], in [15], in [16] and in [17] was inactive.
`c1ccc2c(c1)-c1cccc3cccc-2c13`: the call in experiment [1], in experiment [3], in [4], in experiment [5], in [6] and in experiment [7] was inactive. In addition, the outcome in [8], in experiment [9], in experiment [10], in experiment [18], in [11] and in experiment [12] was inactive. In addition, the outcome in experiment [13], in experiment [14], in [15] and in experiment [20] was inactive. The AC50 in experiment [2] was 31.2 µM (active).

In general, AC50 refers to the concentration giving half of the maximal activity seen.

For the origin of these results see PubChem BioAssay (EPA / NIEHS).
